Counter-ions that a name gives are not always drawn.
These compounds were tested on MDA-MB-468 (assay: phospho-S6 immunofluorescence (DAPI-normalised), per-plate z-score; higher = higher phospho-S6 signal (less pathway suppression)). Settings: co-treatment: GDC0941 450 nM; 24 h.
Experimental: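 GPCR-targeted compound library (MedChemExpress HY-L006) tested on MDA-MB-468 PTEN-null TNBC cells in 384-well plates at 0.1, 1 or 10 uM, combined with vehicle, GDC0941 450 nM or lapatinib 1 uM, for 24 h. Phospho-S6 (S240/244) immunofluorescence normalised to DAPI and expressed as a per-plate z-score; values are the mean of biological triplicates.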
With `Nc1nc(CC(=O)Nc2ccc(CCNC[C@H](O)c3ccccc3)cc2)cs1` [Mirabegron] (compound 10 µM) the “phospho-S6 immunofluorescence (z-score)” value was 0.91.
`N#Cc1ccc2[nH]cc(CCCCN3CCN(c4ccc5oc(C(N)=O)cc5c4)CC3)c2c1` [Vilazodone] (compound 10 µM) was tested, and the “phospho-S6 immunofluorescence (z-score)” value was 0.37.
`CC(C)(C(=O)O)c1ccc(C(O)CCCN2CCC(C(O)(c3ccccc3)c3ccccc3)CC2)cc1` (stereo not given) [Fexofenadine (hydrochloride)] (compound 10 µM) was tested, and the “phospho-S6 immunofluorescence (z-score)” value was -0.31.
With `O=C(O[C@@H]1C[C@@H]2C[C@H]3C[C@H](C1)N2CC3=O)c1c[nH]c2ccccc12` [Dolasetron (Mesylate hydrate)] (compound 10 µM) the “phospho-S6 immunofluorescence (z-score)” value was 0.52.
With `Nc1nc2c(cnn2CCc2ccccc2)c2nc(-c3ccco3)nn12` (compound 10 µM) the “phospho-S6 immunofluorescence (z-score)” value was -0.2.
For `COc1ccc2cccc(CCNC(C)=O)c2c1` [Agomelatine] (compound 10 µM), the “phospho-S6 immunofluorescence (z-score)” value was 0.97.
With `OC[C@H]1O[C@@H](n2cnc3c(N[C@@H]4CCc5ccccc54)ncnc32)[C@H](O)[C@@H]1O` (compound 10 µM) the “phospho-S6 immunofluorescence (z-score)” value was 1.19.
`COc1ccc2[nH]cc(CCNC(C)=O)c2c1` [Melatonin] (compound 10 µM) was tested, and the “phospho-S6 immunofluorescence (z-score)” value was -1.25.
`Cc1ccc(F)cc1C(=O)Nc1ccc(C(=O)N2Cc3cccn3Cc3ccccc32)c(Cl)c1` [Lixivaptan] (compound 10 µM) was tested, and the “phospho-S6 immunofluorescence (z-score)” value was -2.79.
With `CCCCC(C)(O)C/C=C/[C@H]1[C@H](O)CC(=O)[C@@H]1CCCCCCC(=O)OC` (mixture of isomers) [Misoprostol] (compound 10 µM) the “phospho-S6 immunofluorescence (z-score)” value was 0.36.
`COc1ccc(N2CCOCC2)c2sc(NC(=O)N3CCC(C)(O)CC3)nc12` [Tozadenant] (compound 10 µM) was tested, and the “phospho-S6 immunofluorescence (z-score)” value was 0.02.
For `CN1CCN(c2cc(-c3ccccc3)nc(N)n2)CC1` (compound 10 µM), the “phospho-S6 immunofluorescence (z-score)” value was 0.39.
In the case of `CN(C)CC[C@@H](c1ccc(Cl)cc1)c1ccccn1` [Dexchlorpheniramine (maleate)] (compound 10 µM), the “phospho-S6 immunofluorescence (z-score)” value is reported as 0.61.
In the case of `COCCCN1CCC(NC(=O)c2cc(Cl)c(N)c3c2OCC3)CC1` [Prucalopride] (compound 10 µM), the “phospho-S6 immunofluorescence (z-score)” value is reported as 0.54.
With `CCCCC1=NC2(CCCC2)C(=O)N1Cc1ccc(-c2ccccc2-c2nnn[nH]2)cc1` [Irbesartan] (compound 10 µM) the “phospho-S6 immunofluorescence (z-score)” value was 0.03.
With `CC1OC2(CS1)CN1CCC2CC1` (stereo not given) [Cevimeline (hydrochloride hemihydrate)] (compound 10 µM) the “phospho-S6 immunofluorescence (z-score)” value was 0.65.
For `COc1cc2nc(N(C)CCCNC(=O)C3CCCO3)nc(N)c2cc1OC` (stereo not given) [Alfuzosin] (compound 10 µM), the “phospho-S6 immunofluorescence (z-score)” value was 0.81.
In the case of `NC1=NCC2c3ccccc3Cc3ccccc3N12` (stereo not given) [Epinastine] (compound 10 µM), the “phospho-S6 immunofluorescence (z-score)” value is reported as -0.05.
`Clc1ccc2c(c1)CCc1cccnc1C2=C1CCNCC1` [Desloratadine] (compound 10 µM) was tested, and the “phospho-S6 immunofluorescence (z-score)” value was -0.48.
With `CCCCc1ccc(NS(=O)(=O)c2ccc(F)cc2)cc1` (compound 10 µM) the “phospho-S6 immunofluorescence (z-score)” value was -3.59.
For `O=C(CCCN1CC=C(n2c(=O)[nH]c3ccccc32)CC1)c1ccc(F)cc1` [Droperidol] (compound 10 µM), the “phospho-S6 immunofluorescence (z-score)” value was -0.18.
`COc1ccc2cc(OCC3(C(=O)O)CN(C(=O)c4ccc(F)cc4)C3)ccc2c1` (compound 10 µM) was tested, and the “phospho-S6 immunofluorescence (z-score)” value was -1.13.
With `CCC1(c2c[nH]cn2)Cc2ccccc2C1` [Atipamezole (hydrochloride)] (compound 10 µM) the “phospho-S6 immunofluorescence (z-score)” value was -0.61.
With `COc1cc2c(cc1OC)CN(C(=O)[C@@H](NCc1ccncc1)C(C)(C)C)CC2` (compound 10 µM) the “phospho-S6 immunofluorescence (z-score)” value was 0.85.
`COc1cc(/C=C/C(=O)O)ccc1O` [Ferulic acid (sodium)] (compound 10 µM) was tested, and the “phospho-S6 immunofluorescence (z-score)” value was 0.56.
For `O=c1cc(C(Cl)(Cl)Cl)oc2ccc(Cl)cc12` (compound 10 µM), the “phospho-S6 immunofluorescence (z-score)” value was 0.54.
`CN(C)CCc1c[nH]c2ccc(CS(=O)(=O)N3CCCC3)cc12` [Almotriptan (malate)] (compound 10 µM) was tested, and the “phospho-S6 immunofluorescence (z-score)” value was 0.95.
With `C=C[C@@]1(C)CC(=O)[C@]2(O)[C@@]3(C)[C@@H](O)CCC(C)(C)[C@@H]3[C@H](O)[C@H](OC(C)=O)[C@@]2(C)O1` [Forskolin] (compound 10 µM) the “phospho-S6 immunofluorescence (z-score)” value was 1.82.
For `Cc1ccc(/C(=C\CN2CCCC2)c2cccc(/C=C/C(=O)O)n2)cc1` [Acrivastine] (compound 10 µM), the “phospho-S6 immunofluorescence (z-score)” value was 0.27.
For `CN1CCc2cc(Cl)c(O)cc2[C@@H](c2ccccc2)C1` (compound 10 µM), the “phospho-S6 immunofluorescence (z-score)” value was -0.98.

From the supplement of paper PMC7411640
